Experimental data: PubChem BioAssay (Tox21)
Values without a mark were called inactive. Inconclusive results are not listed. Entries that show only a call come without a potency. Calls of active or inactive are those of the source. Calls follow the shape of the dose curve; as a rule, active = well fitted curve in the direction sought with a large enough effect in the repeat runs; inconclusive = weak or mixed curves; inactive = no such curve, though single readings can be large; an effect the other way counts as inactive or inconclusive.

Assays:
[1] = qHTS RealTime-Glo MT Cell Viability Assay in HepG2 cells - 40 hour (AID 1224870); also: nearly all actives have a fitted effect of over 50% in size
Method in brief: (§1)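 HepG2 cells mixed with RealTime-Glo MT reagents (NanoLuc plus cell-permeant prosubstrate) were seeded at 600 cells/well, incubated 5 h at 37 C/5% CO2, then pinned with compounds in DMSO; nonlytic luminescence tracked viability during 40 h treatment.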

[2] = A CellTox Green Cytotoxicity Assay to monitor cytotoxicity in HEK293 cells - 40 hour (AID 1224871); also: nearly all actives have a fitted effect of over 45% in size
Method in brief: (§2)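 Real-time, in one plate: 600 HEK293 cells/well with dead-cell DNA dye, pinned compound after 5 h, 37 C incubation over 40 h; viable cells give no appreciable fluorescence.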

[3] = qHTS RealTime-Glo MT Cell Viability Assay in HEK293 cells - 16 hour (AID 1224872); also: top concentration of the series differs between compounds; nearly all actives have a fitted effect of over 50% in size
Method in brief: (§3)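 Viability tracked continuously by luminescence as live cells reduce a prosubstrate for NanoLuc; HEK293 cells preincubated 5 h, compound-treated at 37 C, and read at 0, 8, 16, 24, 32 and 40 h.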

[4] = qHTS RealTime-Glo MT Cell Viability Assay in HepG2 cells - 8 hour (AID 1224873); also: nearly all actives have a fitted effect of over 55% in size
Method in brief: as §1

[5] = qHTS RealTime-Glo MT Cell Viability Assay in HEK293 cells - 40 hour (AID 1224874); settings: RealTime-Glo luminescence; max response: active compounds read low; also: nearly all actives have a fitted effect of over 50% in size
Method in brief: (§4)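 Kinetic, non-lysing viability readout. Seed HEK293 (600/well) with reagent, incubate 5 h at 37 C/5% CO2, pin 23 nL compound in DMSO, incubate at 37 C, read luminescence at 0, 8, 16, 24, 32, 40 h.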

[6] = A CellTox Green Cytotoxicity Assay to monitor cytotoxicity in HEK293 cells - 24 hour (AID 1224875); also: series mostly up to about 77 µM; nearly all actives have a fitted effect of over 45% in size
Method in brief: as §2

[7] = A CellTox Green Cytotoxicity Assay to monitor cytotoxicity in HepG2 cells - 16 hour (AID 1224876); also: nearly all actives have a fitted effect of over 45% in size
Method in brief: (§5)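 Cytotoxicity was tracked as dead-cell DNA fluorescence in HepG2 cells treated with test compounds at 37 C; each time-point value comes from one kinetic series spanning 0, 8, 16, 24, 32 and 40 h.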

[8] = qHTS RealTime-Glo MT Cell Viability Assay in HepG2 cells - 32 hour (AID 1224877); also: nearly all actives have a fitted effect of over 55% in size
Method in brief: (§6)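 Viability was tracked continuously by NanoLuc luminescence from prosubstrate reduced by living HepG2 cells, at successive time points over 40 h of compound exposure. Cells with reagent were preincubated 5 h at 37 °C before compound addition.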

[9] = A CellTox Green Cytotoxicity Assay to monitor cytotoxicity in HepG2 cells - 24 hour (AID 1224878); also: nearly all actives have a fitted effect of over 45% in size
Method in brief: as §5

[10] = A CellTox Green Cytotoxicity Assay to monitor cytotoxicity in HepG2 cells - 40 hour (AID 1224879); also: nearly all actives have a fitted effect of over 40% in size; also: potency is read from the fitted curve at half-maximal effect
Method in brief: as §5

[11] = qHTS RealTime-Glo MT Cell Viability Assay in HEK293 cells - 0 hour (AID 1224880); also: nearly all actives have a fitted effect of over 45% in size; also: potency is read from the fitted curve at half-maximal effect
Method in brief: as §4

[12] = A CellTox Green Cytotoxicity Assay to monitor cytotoxicity in HEK293 cells - 32 hour (AID 1224881); also: nearly all actives have a fitted effect of over 40% in size
Method in brief: as §2

[13] = A CellTox Green Cytotoxicity Assay to monitor cytotoxicity in HepG2 cells - 0 hour (AID 1224882); also: nearly all actives have a fitted effect of over 35% in size
Method in brief: as §5

[14] = A CellTox Green Cytotoxicity Assay to monitor cytotoxicity in HepG2 cells - 32 hour (AID 1224883); also: nearly all actives have a fitted effect of over 50% in size; also: potency is read from the fitted curve at half-maximal effect
Method in brief: as §5

[15] = qHTS RealTime-Glo MT Cell Viability Assay in HepG2 cells - 16 hour (AID 1224885); also: nearly all actives have a fitted effect of over 50% in size
Method in brief: as §6

[16] = qHTS RealTime-Glo MT Cell Viability Assay in HEK293 cells - 24 hour (AID 1224886)
Method in brief: as §3

[17] = qHTS RealTime-Glo MT Cell Viability Assay in HEK293 cells - 8 hour (AID 1224887)
Method in brief: as §4

[18] = A CellTox Green Cytotoxicity Assay to monitor cytotoxicity in HEK293 cells - 16 hour (AID 1224888); also: nearly all actives have a fitted effect of over 35% in size
Method in brief: as §2

[19] = qHTS RealTime-Glo MT Cell Viability Assay in HepG2 cells - 0 hour (AID 1224889); also: nearly all actives have a fitted effect of over 50% in size; also: potency is read from the fitted curve at half-maximal effect
Method in brief: as §6

[20] = A CellTox Green Cytotoxicity Assay to monitor cytotoxicity in HEK293 cells - 8 hour (AID 1224884); also: nearly all actives have a fitted effect of over 35% in size
Method in brief: as §2

Structure (SMILES)	Potency [1]	Potency [2]	Potency [3]	Potency [4]	max response [5]	Potency [6]	Potency [7]	Potency [8]	Potency [9]	Potency [10]	Potency [11]	Potency [12]	Potency [13]	Potency [14]	Potency [15]	Potency [16]	Potency [17]	Potency [18]	Potency [19]	Potency [20]
CCc1ccccc1	inactive	inactive	inactive	inactive	10.2%	inactive	inactive	inactive	inactive	inactive	inactive	inactive	inactive	inactive	inactive	inactive	inactive	inactive	inactive	–
O[C@@H]1CO[C@H]2[C@@H]1OC[C@@H]2O	inactive	inactive	inactive	inactive	8.95%	inactive	inactive	inactive	inactive	inactive	inactive	inactive	inactive	inactive	–	inactive	inactive	inactive	inactive	inactive
CC1=C(CC=O)C(C)(C)CCC1	inactive	inactive	inactive	inactive	-9.82%	inactive	inactive	inactive	inactive	inactive	–	inactive	inactive	inactive	inactive	inactive	inactive	inactive	inactive	inactive
CCC(=O)OC	inactive	inactive	inactive	inactive	4.28%	inactive	inactive	inactive	inactive	inactive	inactive	inactive	inactive	inactive	–	inactive	inactive	–	inactive	inactive
CN(C)CCN1C(=O)c2ccccc2N(C)c2ccccc21	inactive	inactive	inactive	inactive	-6.83%	inactive	inactive	inactive	inactive	inactive	inactive	inactive	inactive	inactive	inactive	inactive	inactive	–	inactive	inactive
C=C1C[C@@]23CC[C@H]4[C@@](C)(CCC[C@@]4(C)C(=O)O[C@@H]4O[C@H](CO)[C@@H](O)[C@H](O)[C@H]4O)[C@@H]2CC[C@]1(O[C@@H]1O[C@H](CO)[C@@H](O)[C@H](O[C@@H]2O[C@H](CO)[C@@H](O)[C@H](O)[C@H]2O)[C@H]1O[C@@H]1O[C@H](CO)[C@@H](O)[C@H](O)[C@H]1O)C3	inactive	inactive	inactive	inactive	3.82%	inactive	inactive	inactive	inactive	inactive	inactive	inactive	inactive	inactive	inactive	inactive	inactive	inactive	inactive	inactive
CC(=O)c1cc2ccccc2s1	inactive	inactive	inactive	inactive	2.63%	inactive	inactive	inactive	inactive	inactive	inactive	inactive	inactive	inactive	inactive	inactive	inactive	–	inactive	–
CC1(C)[C@H](C(=O)O)N2C(=O)C[C@H]2S1(=O)=O	inactive	inactive	inactive	inactive	1.99%	inactive	inactive	inactive	inactive	inactive	inactive	inactive	inactive	inactive	–	inactive	inactive	inactive	inactive	–
CCCCOc1ccc(OCCCN2CCOCC2)cc1	inactive	inactive	inactive	inactive	-27.6%	inactive	inactive	inactive	inactive	inactive	inactive	inactive	inactive	inactive	inactive	–	inactive	–	inactive	–
CC1(C)O[C@@H]2C[C@H]3[C@@H]4C[C@H](F)C5=CC(=O)C=C[C@]5(C)[C@H]4[C@@H](O)C[C@]3(C)[C@]2(C(=O)CO)O1	inactive	inactive	inactive	inactive	-1.56%	inactive	inactive	inactive	inactive	inactive	–	inactive	inactive	inactive	inactive	–	inactive	inactive	–	inactive
O=C(O)c1cccc(-c2noc(-c3ccccc3F)n2)c1	inactive	inactive	inactive	inactive	2.77%	inactive	inactive	inactive	inactive	inactive	inactive	inactive	–	inactive	inactive	–	inactive	inactive	inactive	inactive
O=C1c2ccccc2C(=O)c2c(O)c(O)cc(O)c21	inactive	inactive	inactive	inactive	9.06%	inactive	inactive	inactive	inactive	inactive	inactive	inactive	inactive	inactive	inactive	inactive	inactive	inactive	inactive	inactive
CCOC(=O)c1ccc(O)c(O)c1	inactive	inactive	inactive	inactive	-21.6%	inactive	–	inactive	–	inactive	inactive	inactive	–	inactive	inactive	inactive	inactive	inactive	inactive	inactive
COC(=O)CS	inactive	inactive	inactive	inactive	0.933%	inactive	inactive	–	inactive	inactive	inactive	inactive	inactive	inactive	–	inactive	inactive	–	inactive	inactive
COc1ncnc(NS(=O)(=O)c2ccc(N)cc2)c1OC	inactive	inactive	inactive	inactive	-0.242%	inactive	–	inactive	–	–	–	inactive	–	–	inactive	–	–	inactive	inactive	inactive
Cc1ccc(CO)cc1	inactive	inactive	inactive	inactive	18.5%	inactive	–	inactive	inactive	inactive	inactive	inactive	inactive	inactive	inactive	inactive	inactive	inactive	inactive	–
NNC(=O)CP(=O)(c1ccccc1)c1ccccc1	inactive	inactive	inactive	inactive	–	inactive	inactive	inactive	inactive	inactive	inactive	inactive	inactive	inactive	inactive	inactive	inactive	inactive	inactive	inactive
O=C(O)c1ccc(OCCCOc2ccc(C(=O)O)cc2)cc1	inactive	inactive	inactive	inactive	1.73%	inactive	inactive	–	inactive	inactive	inactive	inactive	inactive	inactive	inactive	inactive	inactive	inactive	inactive	–
NCCNCCO	inactive	inactive	inactive	inactive	20.2%	inactive	–	–	inactive	inactive	inactive	inactive	–	inactive	inactive	inactive	inactive	inactive	inactive	inactive
CCCCCCCCCCC(=O)O	inactive	inactive	inactive	inactive	3.53%	inactive	inactive	inactive	–	inactive	inactive	inactive	inactive	inactive	–	inactive	inactive	–	inactive	inactive
CC(CO)CO	inactive	inactive	inactive	inactive	3.5%	inactive	inactive	–	inactive	inactive	inactive	inactive	inactive	inactive	inactive	inactive	inactive	inactive	inactive	inactive
CCOC(=O)OC(C)OC(=O)[C@@H]1N2C(=O)[C@@H](NC(=O)[C@H](N)c3ccccc3)[C@H]2SC1(C)C (some centres undefined)	inactive	inactive	inactive	inactive	-0.757%	inactive	–	inactive	–	inactive	inactive	inactive	inactive	inactive	–	inactive	inactive	–	inactive	inactive
CC(C)(C)C(=O)C(=O)O	inactive	inactive	inactive	inactive	0.984%	–	–	–	inactive	–	inactive	inactive	inactive	–	inactive	inactive	inactive	–	inactive	inactive
CCCCCCCCOc1ccc(C(=O)O)cc1	inactive	inactive	inactive	inactive	-8.38%	inactive	–	inactive	inactive	inactive	inactive	inactive	inactive	inactive	inactive	–	inactive	inactive	inactive	inactive
Cc1ccccc1N=C(N)Nc1ccccc1C	inactive	inactive	inactive	inactive	-12.1%	inactive	inactive	–	–	inactive	inactive	inactive	inactive	inactive	inactive	inactive	inactive	inactive	inactive	inactive
CCCCCCCCC(CCCCCC)C(=O)O (centres undefined)	inactive	inactive	inactive	inactive	-3.96%	inactive	inactive	inactive	–	61.6 µM (active)	–	inactive	inactive	61.6 µM (active)	inactive	inactive	inactive	inactive	inactive	inactive
CC1(C)[C@@H](OC(=O)CCC(=O)O)CC[C@]2(C)[C@H]3C(=O)C=C4[C@@H]5C[C@@](C)(C(=O)O)CC[C@]5(C)CC[C@@]4(C)[C@]3(C)CC[C@@H]12	inactive	inactive	inactive	inactive	10.8%	inactive	–	inactive	inactive	inactive	inactive	inactive	–	inactive	inactive	inactive	inactive	–	inactive	inactive
CC(=O)OCC[N+](C)(C)C	inactive	inactive	inactive	inactive	1.87%	inactive	–	inactive	inactive	inactive	inactive	inactive	inactive	inactive	inactive	inactive	inactive	inactive	inactive	inactive
CC(CN(C)C)C(C)(O)Cc1ccc(Cl)cc1 (centres undefined)	inactive	inactive	inactive	inactive	-0.684%	inactive	–	inactive	–	inactive	inactive	inactive	–	inactive	inactive	inactive	inactive	inactive	inactive	inactive
CC(C)Nc1cccnc1N1CCN(C(=O)c2cc3cc(NS(C)(=O)=O)ccc3[nH]2)CC1	inactive	inactive	inactive	inactive	-29%	inactive	inactive	–	inactive	inactive	9.52 µM (active)	inactive	–	inactive	–	inactive	inactive	–	3.38 µM (active)	inactive
